According to the supplement of paper PMC12645437, “Orthogonal IMiD-Degron Pairs Induce Selective Protein Degradation in Cells” (ACS Chemical Biology, 2025):
In all, about 8,300 sequences were measured (“log2 fold change of degron read counts, EGFP-low vs EGFP+ sorted cells (limma voom), compound-induced degradation”: median about -1.1, highest 2% from about 3.2 on). This is one part of a sample in which the highest values are shown more often than they occur.

T1: CRBN, Q96SW2
T1 chain: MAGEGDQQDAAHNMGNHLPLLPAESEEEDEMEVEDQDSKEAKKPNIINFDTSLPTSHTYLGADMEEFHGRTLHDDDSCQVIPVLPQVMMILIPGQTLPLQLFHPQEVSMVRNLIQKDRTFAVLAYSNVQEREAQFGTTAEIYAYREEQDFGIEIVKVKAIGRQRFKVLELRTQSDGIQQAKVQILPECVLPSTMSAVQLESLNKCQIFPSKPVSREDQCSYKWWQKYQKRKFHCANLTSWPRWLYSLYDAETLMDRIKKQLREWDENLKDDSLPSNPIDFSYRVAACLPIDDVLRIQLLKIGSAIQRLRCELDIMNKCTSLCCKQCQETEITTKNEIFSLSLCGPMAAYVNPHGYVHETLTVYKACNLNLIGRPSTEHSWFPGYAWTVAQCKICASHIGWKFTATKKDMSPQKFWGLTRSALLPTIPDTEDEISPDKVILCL


Molecular target: T1, CRBN, Q96SW2
Experiment: log2 fold change of degron read counts, EGFP-low vs EGFP+ sorted cells (limma voom), compound-induced degradation; higher = more compound-induced degradation of the degron-EGFP fusion; degrons are variants of IKZF1/3 zinc finger 2; compound dose not given here
Conditions: Jurkat, 18 h
[1] = compound: compound 19 (5-tert-butyl-thalidomide)
[2] = compound: compound 22 (5-morpholino-thalidomide)
[3] = compound: compound 33 (diphenyl IMiD analogue)
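Also: pooled lentiviral library of zinc finger degron-EGFP fusions in mCherry-positive Jurkat cells, FACS-sorted after compound exposure, with degron abundance counted by next-generation sequencing.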

Sequence	log2 fold change of degron read counts [1]	log2 fold change of degron read counts [2]	log2 fold change of degron read counts [3]	log2 fold change of degron read counts (compound: thalidomide)
FQCPQCGAMFTQKGNLLRHIKL [46F_47Q_49P_50Q_52G_53A_54M_55F_67L_, Q9UKT9]	-1.88	-0.122	0.828	2.53
LCCNQCGFMCTQKGNLLRHIKL [46L_47C_49N_50Q_52G_53F_54M_55C_67L_, Q9UKT9]	-1.73	-2.27	-1.57	-1.43
FVCDVCGAVFTQKGNLLRHIKL [46F_47V_49D_50V_52G_53A_54V_55F_67L_, Q9UKT9]	-2.2	-1.22	0.29	-0.895
FQCNQCGAYFTQKGNLLRHIKL [46F_47Q_49N_50Q_52G_53A_54Y_55F_67L_, Q9UKT9]	-2.89	-2.26	-1.84	-0.227
FTCPQCGAQFTQKGNLLRHIKL [46F_47T_49P_50Q_52G_53A_54Q_55F_67L_, Q9UKT9]	-2.03	0.309	1.83	1.07
LECPICGFGCTQKGNLLRHIKL [46L_47E_49P_50I_52G_53F_54G_55C_67L_, Q9UKT9]	0.698	-0.66	1.1	2.27
FNCNQCGHVFTQKGNLLRHIKL [46F_47N_49N_50Q_52G_53H_54V_55F_67L_, Q9UKT9]	-2.33	-2.54	-2.77	-2.34
FECPICGHPFTQKGNLLRHIKL [46F_47E_49P_50I_52G_53H_54P_55F_67L_, Q9UKT9]	-2.51	-2.54	-0.989	-0.173
FFCPICGHGFTQKGNLLRHIKL [46F_47F_49P_50I_52G_53H_54G_55F_67L_, Q9UKT9]	-1.02	-1.29	-0.968	-1.48
FDCEICGAPFTQKGNLLRHIKL [46F_47D_49E_50I_52G_53A_54P_55F_67L_, Q9UKT9]	2.21	0.891	-0.242	0.789
FHCEICGAFFTQKGNLLRHIKL [46F_47H_49E_50I_52G_53A_54F_55F_67L_, Q9UKT9]	0.885	-0.276	0.198	-1.2
FHCEICGAPFTQKGNLLRHIKL [46F_47H_49E_50I_52G_53A_54P_55F_67L_, Q9UKT9]	4	3.46	2.38	1.9
FACEICGAPFTQKGNLLRHIKL [46F_47A_49E_50I_52G_53A_54P_55F_67L_, Q9UKT9]	3.6	2.51	0.463	1.72
FLCEICGAPFTQKGNLLRHIKL [46F_47L_49E_50I_52G_53A_54P_55F_67L_, Q9UKT9]	2.96	2.82	2.69	3.17
FECEICGAPFTQKGNLLRHIKL [46F_47E_49E_50I_52G_53A_54P_55F_67L_, Q9UKT9]	2.7	-0.51	1.41	2.07
FHCEICGADFTQKGNLLRHIKL [46F_47H_49E_50I_52G_53A_54D_55F_67L_, Q9UKT9]	-1.38	-3.23	-1.06	-2.34
FTCEICGAPFTQKGNLLRHIKL [46F_47T_49E_50I_52G_53A_54P_55F_67L_, Q9UKT9]	2.99	3.21	2.47	3.17
FRCEICGAPFTQKGNLLRHIKL [46F_47R_49E_50I_52G_53A_54P_55F_67L_, Q9UKT9]	3.62	3.98	3.31	3.58

Sequence	log2 fold change of degron read counts [1]	log2 fold change of degron read counts [2]	log2 fold change of degron read counts [3]	log2 fold change of degron read counts (compound: thalidomide)
FLCEQCGAMFTQKGNLLRHIKL [46F_47L_49E_50Q_52G_53A_54M_55F_67L_, Q9UKT9]	-2.2	-2.48	-0.823	-1.31
FECDICGAIFTQKGNLLRHIKL [46F_47E_49D_50I_52G_53A_54I_55F_67L_, Q9UKT9]	-1.92	-1.75	-0.965	0.171
FQCNQCGAFFTQKGNLLRHIKL [46F_47Q_49N_50Q_52G_53A_54F_55F_67L_, Q9UKT9]	-2.56	-2.44	-1.62	-1.28
FICEQCGANFTQKGNLLRHIKL [46F_47I_49E_50Q_52G_53A_54N_55F_67L_, Q9UKT9]	-2.09	-0.316	0.362	0.322
FRCNICGASFTQKGNLLRHIKL [46F_47R_49N_50I_52G_53A_54S_55F_67L_, Q9UKT9]	0.331	0.291	0.894	0.839
FVCDICGARFTQKGNLLRHIKL [46F_47V_49D_50I_52G_53A_54R_55F_67L_, Q9UKT9]	0.23	1.75	-0.304	1.47
FQCDICGARFTQKGNLLRHIKL [46F_47Q_49D_50I_52G_53A_54R_55F_67L_, Q9UKT9]	-1.01	1.3	0.0735	3.03
FACDICGARFTQKGNLLRHIKL [46F_47A_49D_50I_52G_53A_54R_55F_67L_, Q9UKT9]	3.46	1.91	-1.69	-0.979
FRCDICGARFTQKGNLLRHIKL [46F_47R_49D_50I_52G_53A_54R_55F_67L_, Q9UKT9]	-1.84	-2.03	-1.21	-0.575
FLCDICGARFTQKGNLLRHIKL [46F_47L_49D_50I_52G_53A_54R_55F_67L_, Q9UKT9]	-0.594	-2.06	-0.802	0.425
FYCDICGARFTQKGNLLRHIKL [46F_47Y_49D_50I_52G_53A_54R_55F_67L_, Q9UKT9]	3.31	3.35	0.716	-0.312
FCCDICGARFTQKGNLLRHIKL [46F_47C_49D_50I_52G_53A_54R_55F_67L_, Q9UKT9]	2.34	2.23	0.356	1.57
FDCDICGARFTQKGNLLRHIKL [46F_47D_49D_50I_52G_53A_54R_55F_67L_, Q9UKT9]	1.85	0.0154	-1.13	-0.0241
FGCDICGARFTQKGNLLRHIKL [46F_47G_49D_50I_52G_53A_54R_55F_67L_, Q9UKT9]	2.15	0.817	-1.24	0.195
FFCDICGARFTQKGNLLRHIKL [46F_47F_49D_50I_52G_53A_54R_55F_67L_, Q9UKT9]	3.58	3.35	0.994	0.0481
FWCDICGARFTQKGNLLRHIKL [46F_47W_49D_50I_52G_53A_54R_55F_67L_, Q9UKT9]	3.15	3.82	0.741	0.265
FTCDICGARFTQKGNLLRHIKL [46F_47T_49D_50I_52G_53A_54R_55F_67L_, Q9UKT9]	1.44	2.55	0.655	1.76
